PubChem BioAssay (NCATS)
Where “and” joins values, the source holds several entries; their conditions need not be identical. Identical values can stand only once. Inconclusive results are not listed. Entries that show only a call come without a potency. A number with no mark means an inactive call. Calls of active or inactive are those of the source. Unless noted, the call rests on the fitted dose curve; in most records, active means well fitted curve in the direction sought with a large enough effect; inconclusive means small, poorly fitted or top-dose-only effect, or another doubt; inactive means no such curve, though single readings can be large; an effect the other way counts as inactive or inconclusive.

Assays:
[1] = qHTS to identify inhibitors of the type 1 interferon - major histocompatibility complex class I in skeletal muscle: primary screen against the NCATS Pharmaceutical Collection (AID 1347407); conditions: human skeletal muscle cells, IFN-b-induced MHC-I HiBiT luminescence, 24 h; series mostly up to 45.9 µM;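 further: luminescence of HiBiT knocked into endogenous HLA-B as interferon-induced MHC class I level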
In short: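 HLA-B HiBiT myoblasts, dexamethasone-free growth medium + 4 ng/ml IFN-b; compounds pinned 1 h after seeding, […] from 46 uM; 24 h, 37 C, 5% CO2; lytic HiBiT detection, 10 min RT, luminescence.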

[2] = target: Protein phosphatase 1D (Homo sapiens) (UniProt O15297); assay: RapidFire Mass Spectrometry qHTS Assay for Modulators of WT P53-Induced Phosphatase 1 (WIP1) (AID 1347424); conditions: WIP1 dephosphorylation of phosphopeptide, RapidFire MS; series mostly up to 63 µM;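 further: amount of dephosphorylated VEPPL-S-QETFS peptide product formed by WIP1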
In short: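 10 nM WIP1 preincubated with compounds 1 hr at room temperature in pH 7.5 Tris buffer with 30 mM MgCl2, 1 mM TCEP; 2 uM VEPPL-pS-QETFS phosphopeptide for 5 min, formic acid quench; dephosphorylated product quantified by RapidFire MS against labelled standard.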

[3] = target: Protein phosphatase 1D (Homo sapiens) (UniProt O15297); assay: Rhodamine-PBP qHTS Assay for Modulators of WT P53-Induced Phosphatase 1 (WIP1) (AID 1347425); conditions: recombinant WIP1, Rhodamine-PBP phosphate fluorescence, real-time; series mostly up to 57.5 µM
In short: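 5 nM WIP1 + 10 uM Rh-PBP, 50 mM Tris pH 7.5, 30 mM MgCl2, 1 mM TCEP, 0.1 mM EGTA, BSA; cpds pinned, 1 hr RT; + 10 uM phosphopeptide; fluorescence 1-min reads x 11 min; delta = f1 - f0.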

[4] = Primary qHTS for inhibitors of La Crosse Virus (LACV) - induced cell death in SH-SY5Y cells (AID 1508616); conditions: SH-SY5Y LACV cytopathicity rescue, ATP luminescence, 6 d; series mostly up to 4.29 µM;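 further: top concentration of the series differs between compounds; higher means more rescue of cells from virus-induced death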
In short: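 SH-SY5Y cells (6000/well) plated 24 h, then given compounds by pin transfer and LACV at 0.01 MOI for 6 days at 37C. Viability measured by ATPLite luminescence, normalized to infected DMSO and uninfected DMSO.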

[5] = target: Calcium and integrin-binding protein 1 (Homo sapiens) (UniProt Q99828); assay: Primary qHTS for Identification of Calcium Integrin Binding Protein 1 (CIB1) Competitor (AID 1508620); conditions: CIB1-GST / FITC-alphaIIb peptide fluorescence polarization; series mostly up to 114 µM;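 further: GST tagged CIB1 binding a fluorescein labelled alphaIIb integrin peptide tracer; top concentration of the series differs between compounds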
In short: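 Fluorescence polarization competition: GST-tagged CIB1 (1 uM final) preincubated with compound 15 min at room temperature, then FITC-labelled alphaIIb peptide (100 nM final) added. After 15 min at room temperature, polarization read at Ex 480/Em 540.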

[6] = Counterscreen qHTS for small molecule stabilizers of the endoplasmic reticulum resident proteome: GLuc-NoTag assay (AID 1508627); conditions: Gaussia luciferase NoTag secretion counterscreen, luminescence, thapsigargin 100 nM for final 4 h; series mostly up to 76.4 µM; further: potency means the concentration at half of the fitted maximal effect
In short: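 SH-SY5Y cells stably expressing constitutively secreted GLuc without SERCaMP tag, exposed to compound for 19 hr, then to 100 nM thapsigargin for 4 hr at 37C. Medium luciferase was read by coelenterazine luminescence without lysis.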

[7] = Confirmatory qHTS for small molecule stabilizers of the endoplasmic reticulum resident proteome: Secreted ER Calcium Modulated Protein (SERCaMP) assay (AID 1508628); conditions: SERCaMP secreted luciferase ER calcium/proteostasis reporter; series mostly up to 76.3 µM; further: potency means the concentration at half of the fitted maximal effect; nearly all actives have a fitted effect of over 40% in size
In short: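 SH-SY5Y cells stably expressing GLuc-SERCaMP, treated 16 h with compound (primary 1.53, 7.67, 38.3 uM; confirmation 11 concentrations, up to 76.6 uM), then 100 nM thapsigargin for 4 h. Secreted Gaussia luciferase in medium read by coelenterazine luminescence.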

[8] = Cell Viability qHTS for small molecule stabilizers of the endoplasmic reticulum resident proteome (AID 1508629); conditions: cell viability counter-screen, 100 nM thapsigargin for final 4 h;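 further: human SH-SY5Y neuroblastoma cells carrying the GLuc-SERCaMP reporter; compound exposure about 46 h in total before the viability read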
[9] = target: Calcium and integrin-binding protein 1 (Homo sapiens) (UniProt Q99828); assay: Confirmatory qHTS for Identification of Calcium Integrin Binding Protein 1 (CIB1) Competitor (AID 1508617); conditions: CIB1 binding competition assay, biochemical qHTS; series mostly up to 114 µM; further: potency means the concentration at half of the fitted maximal effect; nearly all actives have a fitted effect of over 65% in size
In short: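 Confirmatory qHTS measures displacement of a FITC-alphaIIb peptide (100 nM) from CIB1-GST (1 uM) by fluorescence polarization. Calcium-containing HEPES buffer, pH 7.4; two 15 min room-temperature incubations.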

[10] = Primary qHTS for Huh7 cytotoxicity: counterscreen for inhibitors of MERS-S pseudotyped particle cell entry (AID 1479147; calls by dose curve); conditions: cell viability read-out; series mostly up to 57.1 µM
[11] = Primary qHTS for inhibitors of MERS-S pseudo-typed particle cell entry (AID 1479149; calls by dose curve; further: nearly all actives have a fitted effect of over 60% in size); conditions: MERS-S pseudotyped particle entry, luciferase; series mostly up to 57.1 µM
[12] = Primary qHTS for Vero E6 cytotoxicity: counterscreen for inhibitors of SARS-S pseudo-typed particle cell entry (AID 1479150; calls by dose curve); conditions: cell viability; series mostly up to 57.1 µM
[13] = Primary qHTS for inhibitors of SARS-S pseudo-typed particle cell entry (AID 1479145; calls by dose curve; further: nearly all actives have a fitted effect of over 45% in size); conditions: SARS-S pseudotyped particle cell entry, luciferase reporter; series mostly up to 57.1 µM

Protein phosphatase 1D (Homo sapiens), sequence (O15297 whole entry, looked up): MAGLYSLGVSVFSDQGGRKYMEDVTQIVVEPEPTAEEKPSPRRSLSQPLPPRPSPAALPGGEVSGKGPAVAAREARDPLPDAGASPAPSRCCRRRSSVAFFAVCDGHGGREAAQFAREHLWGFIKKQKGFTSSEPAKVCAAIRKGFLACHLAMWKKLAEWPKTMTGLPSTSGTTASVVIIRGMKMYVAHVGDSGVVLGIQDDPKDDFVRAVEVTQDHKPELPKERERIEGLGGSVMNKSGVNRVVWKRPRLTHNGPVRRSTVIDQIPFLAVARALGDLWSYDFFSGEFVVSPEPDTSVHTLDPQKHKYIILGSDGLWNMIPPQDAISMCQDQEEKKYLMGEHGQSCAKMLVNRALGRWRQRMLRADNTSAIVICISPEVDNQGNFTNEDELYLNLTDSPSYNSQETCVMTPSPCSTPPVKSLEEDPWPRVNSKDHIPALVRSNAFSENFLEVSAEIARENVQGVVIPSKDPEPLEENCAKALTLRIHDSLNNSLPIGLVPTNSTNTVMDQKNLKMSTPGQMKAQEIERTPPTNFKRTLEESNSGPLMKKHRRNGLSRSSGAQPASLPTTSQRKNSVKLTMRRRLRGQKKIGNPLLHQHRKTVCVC
Calcium and integrin-binding protein 1 (Homo sapiens), sequence (Q99828 whole entry, looked up): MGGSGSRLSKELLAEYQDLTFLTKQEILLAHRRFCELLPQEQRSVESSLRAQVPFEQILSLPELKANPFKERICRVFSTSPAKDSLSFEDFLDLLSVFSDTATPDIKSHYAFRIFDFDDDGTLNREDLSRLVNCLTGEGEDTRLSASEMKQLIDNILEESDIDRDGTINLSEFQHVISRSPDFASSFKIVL

Cc1ncc2n1-c1ccc(Cl)cc1C(c1ccccc1F)=NC2
Potency [1]: inactive | Potency [2]: inactive | outcome [3]: inactive | outcome [4]: inactive | Potency [5]: inactive

CCC(=O)OC1(c2ccccc2)CCN(C)CC1
Potency [1]: inactive | Potency [2]: inactive | outcome [3]: inactive | outcome [4]: inactive | Potency [5]: inactive | Potency [6]: inactive

CCC(OC(C)=O)C(CC(C)NC)(c1ccccc1)c1ccccc1 (centres undefined)
Potency [1]: inactive | Potency [2]: inactive | outcome [3]: inactive | outcome [4]: inactive | Potency [5]: inactive

O=C1NCN(c2ccccc2)C12CCN(CCCOc1ccc(F)cc1)CC2
Potency [1]: inactive | Potency [2]: inactive | outcome [3]: inactive | outcome [4]: inactive | Potency [5]: inactive | Potency [6]: 8.91 µM (active) | Potency [7]: 2.51 µM (active) and 3.16 µM (active) | max response [8]: -6.39%

CNC(C)Cc1ccc2c(c1)OCO2 (centres undefined)
Potency [1]: inactive | Potency [2]: inactive | outcome [3]: inactive | outcome [4]: inactive | Potency [5]: inactive

CN(C)CCc1c[nH]c2ccccc12
Potency [1]: inactive | Potency [2]: inactive | outcome [3]: inactive | outcome [4]: inactive | Potency [5]: inactive

COCC(=O)N(c1c(C)cccc1C)C(C)C(=O)OC (centres undefined)
Potency [1]: inactive | Potency [2]: inactive | outcome [3]: inactive | outcome [4]: inactive | Potency [5]: inactive

ClCCCN1CCN(c2cccc(Cl)c2)CC1
Potency [1]: inactive | Potency [2]: inactive | outcome [3]: inactive | outcome [4]: inactive | Potency [5]: inactive

CN(C)CCc1c[nH]c2cccc(O)c12
Potency [1]: inactive | Potency [2]: inactive | outcome [3]: inactive | Potency [9]: 126 µM (active)

CC(C)=CCN1CC[C@@]2(C)c3cc(O)ccc3C[C@@H]1[C@@H]2C
Potency [1]: inactive | Potency [2]: inactive | outcome [3]: inactive | outcome [4]: inactive | Potency [5]: inactive | Potency [6]: inactive | Potency [7]: 28.2 µM (active) | max response [8]: -7.58%

CN1C(=O)CN=C(c2ccccc2)c2cc([N+](=O)[O-])ccc21
Potency [1]: inactive | Potency [2]: inactive | outcome [3]: inactive | outcome [4]: inactive | Potency [5]: inactive

CC[C@H]1C[C@@H]2C[C@H]3c4[nH]c5ccc(OC)cc5c4CCN(C2)[C@@H]13
Potency [1]: inactive | Potency [2]: inactive | outcome [3]: inactive | outcome [4]: inactive | Potency [5]: inactive

CCS(=O)(=O)C(C)(C)S(=O)(=O)CC
Potency [1]: inactive | Potency [2]: inactive | outcome [3]: inactive | outcome [4]: inactive | Potency [5]: inactive

CCCC(C)C1(CC)C(=O)N=C(S)NC1=O (centres undefined)
Potency [1]: inactive | Potency [2]: inactive | outcome [3]: inactive | outcome [4]: inactive | Potency [5]: inactive

C[C@H]1C(=O)O[C@@H]2CCN3CC=C(COC(=O)[C@](C)(O)[C@]1(C)O)[C@H]23
Potency [1]: inactive | Potency [2]: inactive | outcome [3]: inactive | outcome [4]: inactive | Potency [5]: inactive

CCOC(=O)NC(C)(C)Cc1ccc(Cl)cc1
Potency [1]: inactive | Potency [2]: inactive | outcome [3]: inactive | Potency [5]: inactive

C#C[C@]1(O)C=C[C@H]2[C@@H]3CCC4=CC(=O)CC[C@@H]4[C@H]3CC[C@@]21CC
Potency [2]: inactive | outcome [3]: inactive | Potency [10]: inactive | Potency [11]: inactive | Potency [12]: inactive | outcome [4]: inactive | Potency [5]: inactive

CNC(=O)Oc1cccc2ccccc12
Potency [2]: inactive | outcome [3]: inactive | Potency [13]: inactive | Potency [10]: inactive | Potency [11]: inactive | Potency [12]: inactive | outcome [4]: inactive | Potency [5]: inactive

O=C(CBr)Nc1ccc(Cl)cc1C(=O)c1ccccc1F
Potency [1]: inactive | Potency [2]: inactive | outcome [3]: inactive | Potency [5]: inactive

C[C@H]1CNCCc2ccc(Cl)cc21
Potency [1]: inactive | Potency [2]: inactive | outcome [3]: inactive | Potency [5]: inactive

CN1CCc2cc(Cl)c(O)cc2[C@H]2c3ccccc3CC[C@@H]21
Potency [1]: inactive | Potency [2]: inactive | outcome [3]: inactive | Potency [5]: inactive

CCN(Cc1ccc(Cl)nc1)/C(=C/[N+](=O)[O-])NC
Potency [1]: inactive | Potency [2]: inactive | outcome [3]: inactive | Potency [5]: inactive

O=C(N[C@H]1N=C(c2ccccc2F)c2cccc3c2N(CC3)C1=O)c1cc2ccccc2[nH]1
Potency [1]: inactive | outcome [3]: inactive | Potency [13]: inactive | Potency [10]: inactive | Potency [11]: inactive | Potency [12]: inactive | outcome [4]: inactive | Potency [5]: inactive
